Reference: PubChem BioAssay (NCI)
The panel holds about 83,000 compounds, 20% with a hit somewhere; the sample as a whole holds those more often.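 Compound tested at a single concentration for 48 hours in 96-well plates; a percent growth value below 10 was scored as active.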 Unmarked numbers belong to inactive results. Active and inactive are the calls of the source.

Tested on: HL-60(TB) leukemia
Experiment: NCI-60 one-dose screen, 48 h (100 = growth as untreated, 0 = no growth, -100 = all killed)
Settings: 10 µM unless noted

Row | Compound | growth
1 | CCCS(=O)(=O)Nc1ccc(F)c(C(=O)c2c[nH]c3ncc(-c4ccc(Cl)cc4)cc23)c1F | 30.7%
2 | COc1ccc(NC(=O)Nc2ccc(Nc3nc(C)cc(Nc4ccc(C)cc4)n3)cc2)cc1 | -55.4% (active)
3 | COc1cc(Nc2ccnc(N3CCN(c4ccnc5cc(Cl)ccc45)CC3)n2)cc(OC)c1 | -23.7% (active)
4 | Cc1ccc(OCCOCCOCCOCCOCCOc2ccc(C)n(O)c2=S)c(=S)n1O | -16.5% (active)
5 | Cc1ccc(-c2nc3c(N=Nc4ccc(S(N)(=O)=O)cc4)c(N)nn3c(N)c2C#N)cc1 | 2.71% (active)
6 | CCCCSc1cc(C)nc(N)n1 | 96.6%
7 | CN1CCN(C(=O)c2c3c(n4ccccc24)C(=O)c2ncccc2C3=O)CC1 | 53.4%
8 | COc1ccc(/C=C2\N=C(c3ccccc3)N(C(=O)c3ccccc3O)NC2=O)cc1 | -10.5% (active)
9 | Cc1[nH]c(-c2cc(N)ccc2Cl)c2c1C(=O)CCCC2 | -14.4% (active)
10 | O=C(Cn1nnc2ccccc21)N/N=C/c1c[nH]c2ccccc12 | 31.1%
11 | N#C/C(=C\c1ccc(F)cc1)n1nc2cccc(F)c2n1 | 8.65% (active)
12 | COc1ccc(C(=O)COc2ccc(/C=C3\Oc4ccc(OC)cc4C3=O)cc2)cc1 | 94.1%
13 | COc1cc2cc(Oc3ccc(NC(=O)Nc4ccccc4)cc3)c(C)nc2cc1OCCN1CCCCC1 | -46.8% (active)
14 | CCN1C(=O)N(CC)C2C1NN=c1s/c(=C3\C(=O)N(CC(C)C)c4ccccc43)c(=O)n12 (stereo not given) | -43.8% (active)
15 | Cc1cccc2c1S/C(=C/c1ccc([N+](=O)[O-])cc1)C2=O | 101%
16 | Cc1cc(O)c2cc3c(O)c(O)ccc3cc2c1 | 82.7%
17 | COC(=O)[C@H](Cc1cn(C)cn1)NC(=O)[C@H](CC(=O)OCc1ccccc1)NC(=O)Nc1cc(C(F)(F)F)cc(C(F)(F)F)c1 | -68.9% [100 µM] (active)
18 | COc1cc(C2CC(c3ccc(Cl)cc3)=NN2C(C)=O)ccc1Oc1ccnc2cc(Cl)ccc12 (stereo not given) | 110%
19 | CCOC(=O)C(=Cc1cccc(C#N)c1)C(=O)OCC | 27.9%
20 | CCN(c1ccc(C(=O)N2CCN(c3ccccc3)CC2)cc1)S(C)(=O)=O | 99.4%

Row | Compound | growth
21 | COc1cc(CCNc2cnc3cc(N)cc(N)c3n2)cc(OC)c1 | 27.9%
22 | O=C1Nc2ccc(Cl)cc2/C1=N/N=C(c1ccccc1)c1ccccc1 | 91.4%
23 | COc1cccc(-c2nc3sccn3c2-c2cccc(S(C)(=O)=O)c2)c1 | 98.3%
24 | COc1cc(C(=O)c2cnc(-c3c[nH]c4cccc(C)c34)[nH]2)cc(OC)c1OC | -14.9% (active)
25 | COc1ccc(-c2[nH]nc(N)c2-c2cc(OC)c3c(c2)OCO3)cc1 | 20.5%
26 | O=C1COCCN1c1ccc(NCc2cn(C(=O)c3ccc(Cl)cc3)c3ccccc23)cc1 | 90.6%
27 | CC(=O)c1cc(Nc2cc(C)nc(N)n2)cc(C(C)=O)c1 | 96.1%
28 | COc1ccc(C(=O)CC(c2ccccc2)C(C#N)c2ccccc2)cc1 (stereo not given) | 87.3%
29 | O=C1N(C[P+](c2ccccc2)(c2ccccc2)c2ccccc2)CCCN1C[P+](c1ccccc1)(c1ccccc1)c1ccccc1 | 62.9%
30 | Cc1cc(/C=C2\SC(=Nc3ccccc3)N(C3CCCC3)C2=O)c(C)n1-c1ccc(Cl)cc1 | -27.3% (active)
31 | COP(=O)(OC)C(c1ccc(O)cc1)(c1ccc(O)cc1)c1ccc(O)cc1 | 93.4%
32 | C#CCOc1cccc(Nc2ncc3ncn(C4CCN(C(=O)CCl)C4)c3n2)c1 (stereo not given) | -29% [6.25 µM] (active)
33 | Cc1ccc(C(=O)/C(=C\c2ccc([N+](=O)[O-])cc2)S(=O)Cc2ccc(Cl)cc2)cc1 (stereo not given) | 33.9%
34 | CC(C)C1(C(C)C)NC(=O)NC1=O | 95.1%
35 | CC(=O)OC(c1ccccc1)C1CCOC1=O (stereo not given) | 113%
36 | COc1ccc(OC)c(/C=C/C(=O)N/N=C/c2ccc(Cl)cc2)c1 | 20.1%
37 | COc1cc(-c2nn(-c3ccc(NC(=O)c4ccc(Cl)c(Cl)c4)cc3)cc2-c2ccncc2)ccc1Cl | 33.8%
38 | Cc1ccc2c(c1)O/C(=C\c1cccc(OCC(=O)c3ccccc3)c1)C2=O | 12.1%
39 | Nc1n[nH]c2ccc([C@@H]3Nc4ccc5cn[nH]c5c4[C@H]4C5CCC(C5)[C@@H]34)cc12 (stereo not given in full) | -29.2% (active)
40 | ClC(Cl)c1nc(-c2ccccc2)n2nc(-c3ccccc3)cc2n1 | -7.03% (active)
